Data on five molecules can be found in PMC5540273 (PLoS ONE, 2017).

Some test systems named below: INSR; IRAK1; IRAK3; IRAK4; ITK; KIT-autoinhibited; KIT; LATS1; LATS2; LCK; LIMK1; LIMK2.
Holding throughout (conditions): concentration: 1 μM, replicates: in singlicate; n = 1
Test [1] concerns JAK1(JH1domain-catalytic).
Test [2] deals with JAK1(JH2domain-pseudokinase).
Test [3] deals with JAK2(JH1domain-catalytic).
Test [4] has as its system JAK3(JH1domain-catalytic).
Another test deals with T1, JNK1.
T1 construct: gene MAPK8

Another test has as its system T2, JNK2.
T2 construct: gene MAPK9

For a further test, the system named is T3, JNK3.
T3 construct: gene MAPK10

A further test concerns T4, LKB1.
T4 construct: gene STK11
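Further: KINOMEscan kinase panel screen.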

As to `CCn1c(-c2ccoc2)nc2cnccc21` [SB-733887], the “%Inh” value was 96.3% in the test on INSR; 59% with IRAK1; 0% with IRAK3; 50% in the test on IRAK4; 9% with ITK; 9% in test [1]. The “%Inh” value in test [2] stood at 65%; in test [3], 16%; in test [4], 0%; with JNK1 it was 9%; in the test with JNK2, 0%; in the test on JNK3 it was 0%. For the same molecule, the “%Inh” value with KIT-autoinhibited came to 61%; in the test on KIT, 5%; in the test with LATS1, 19%; in the test with LATS2 it was 60%; in the test with LCK, 35%; with LIMK1 it was 10%. The figures for the “%Inh” value in the test with LIMK2 and in the test with LKB1 were 6% and 0%, respectively.
On to `COc1cc2nccc(Nc3ccc(OCc4ccc(NC(C)=O)cc4)cc3)c2cc1OC.Cl` [GW440135], for which the “%Inh” value came out at 0% in the test on INSR; 28% in the test on IRAK1; 1% in the test with IRAK3; 0% in the test with IRAK4; 5% in the test on ITK; 20% in test [1]. The “%Inh” value was 0% in test [2]; 0% in test [3]; 0% in test [4]; 15% in the test with JNK1; 0% with JNK2; 0% in the test with JNK3. For the same molecule, the “%Inh” value in the test with KIT-autoinhibited is reported as 12%; in the test with KIT it was 100%; in the test on LATS1, 0%; with LATS2, 0%; in the test on LCK it was 22%; in the test with LIMK1, 0%. For the same molecule, the “%Inh” value with LIMK2 and with LKB1 was 0% each time.
`CCC(=O)c1c(-c2ccccc2)c2cc(Cl)ccc2c(=O)n1Cc1cc(S(C)(=O)=O)n(CCC(C)(C)O)n1`: the “%Inh” value with INSR is given as 13%; in the test on IRAK1 it was 2%; with IRAK3, 25%; in the test on IRAK4, 1%; with ITK it was 5%; in [1] it was 3%. For the same molecule, the “%Inh” value in test [2] was found to be 0%; in test [3], 0%; in [4], 3%; in the test with JNK1, 99.6%; with JNK2, 99.9%; in the test with JNK3, 99.9%. The “%Inh” value in the test with KIT-autoinhibited was determined as 0%; in the test with KIT, 11%; with LATS1, 31%; in the test on LATS2, 17%; in the test on LCK it was 13%; in the test on LIMK1 it was 0%. The figures for the “%Inh” value with LIMK2 and with LKB1 were 16% and 3%, respectively.
As for `Cc1nc(N(C)[C@H]2CN(C(=O)CC#N)CC[C@H]2C)c2cc[nH]c2n1`, the “%Inh” value in the test with INSR worked out at 0%; with IRAK1 it was 0%; with IRAK3, 0%; in the test with IRAK4 it was 0%; in the test on ITK, 5%; in [1], 11%. Also, the “%Inh” value in test [2] is recorded as 0%; in test [3], 69%; in test [4], 97.6%; with JNK1, 1%; in the test with JNK2, 0%; in the test with JNK3 it was 0%. The “%Inh” value with KIT-autoinhibited stood at 0%; with KIT, 0%; with LATS1 it was 7%; in the test on LATS2, 13%; with LCK, 0%; in the test with LIMK1 it was 0%. For the same molecule, the results for the “%Inh” value in the test with LIMK2 and with LKB1 were 16% and 0%, respectively.
For the molecule `CCc1ccc(-c2ccc3c(c2)-c2nn(C)cc2S(=O)(=O)N3C)cc1`, the “%Inh” value came to 0% in the test on INSR; 0% in the test with IRAK1; 0% with IRAK3; 10% with IRAK4; 0% with ITK; 0% in [1]. The “%Inh” value in [2] was 10%; in test [3], 0%; in [4], 0%; in the test on JNK1, 0%; in the test with JNK2, 0%; in the test with JNK3, 0%. Moreover, the “%Inh” value in the test with KIT-autoinhibited came to 53%; with KIT, 0%; in the test with LATS1, 0%; with LATS2, 0%; in the test with LCK, 17%; in the test with LIMK1 it was 0%. Further, the “%Inh” value with LIMK2 was found to be 0%; in the test on LKB1, 21%.
